# From PMC4336329 (PLoS ONE, 2015)
# About 14,000 (4.5%) of roughly 310,000 compounds showed an effect of 50% or more. The effect is printed as a negative number. For the sample, strong results were picked, then their nearest neighbours and some compounds at random.
# Target: human ether-à-go-go-related gene (hERG) potassium channel (human, UniProt Q12809)
# Assay: primary screen, population patch clamp on CHO cells stably expressing hERG; higher = less effect of the substance
# 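Also: peak tail current of the secondary pulse compared with the same well before compound.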
# Chain of human ether-à-go-go-related gene (hERG) potassium channel (Q12809 whole entry, looked up): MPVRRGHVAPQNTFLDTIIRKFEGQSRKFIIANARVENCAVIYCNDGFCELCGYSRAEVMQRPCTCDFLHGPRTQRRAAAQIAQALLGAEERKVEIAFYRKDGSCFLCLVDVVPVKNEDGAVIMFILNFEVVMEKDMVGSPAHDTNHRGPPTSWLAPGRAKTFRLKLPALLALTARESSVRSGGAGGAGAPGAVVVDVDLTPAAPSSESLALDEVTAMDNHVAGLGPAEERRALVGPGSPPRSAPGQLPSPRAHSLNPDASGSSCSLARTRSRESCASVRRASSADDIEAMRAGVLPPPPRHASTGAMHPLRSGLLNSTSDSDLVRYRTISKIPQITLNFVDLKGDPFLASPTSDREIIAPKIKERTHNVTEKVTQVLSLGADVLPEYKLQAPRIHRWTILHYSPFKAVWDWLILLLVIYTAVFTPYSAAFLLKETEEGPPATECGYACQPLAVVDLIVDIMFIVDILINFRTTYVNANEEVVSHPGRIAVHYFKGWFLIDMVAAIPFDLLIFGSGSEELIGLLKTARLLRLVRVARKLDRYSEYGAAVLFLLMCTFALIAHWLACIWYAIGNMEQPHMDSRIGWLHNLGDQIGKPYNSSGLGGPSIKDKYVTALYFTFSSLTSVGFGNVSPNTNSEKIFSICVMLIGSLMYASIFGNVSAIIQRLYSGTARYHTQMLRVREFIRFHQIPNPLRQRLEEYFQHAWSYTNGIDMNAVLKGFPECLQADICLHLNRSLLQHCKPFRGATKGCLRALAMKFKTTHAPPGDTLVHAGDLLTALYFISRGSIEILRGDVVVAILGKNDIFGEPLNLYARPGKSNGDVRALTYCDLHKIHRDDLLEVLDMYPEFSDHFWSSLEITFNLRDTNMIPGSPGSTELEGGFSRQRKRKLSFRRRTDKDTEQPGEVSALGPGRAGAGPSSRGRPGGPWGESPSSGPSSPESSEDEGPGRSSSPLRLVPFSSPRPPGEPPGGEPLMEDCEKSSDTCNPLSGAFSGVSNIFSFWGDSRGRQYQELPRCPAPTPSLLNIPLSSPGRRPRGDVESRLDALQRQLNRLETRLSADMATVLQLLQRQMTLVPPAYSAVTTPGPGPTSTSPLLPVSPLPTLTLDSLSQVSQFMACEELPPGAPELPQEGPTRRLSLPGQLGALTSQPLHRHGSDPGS
row,Compound,"hERG current change (%, negative = inhibition) at 10uM [%]"
1,CC(Oc1ccc(Cl)cc1Cl)C(=O)NCCCn1ccnc1 (stereo not drawn),-28
2,Cc1ccc(NC(=O)C/C(N)=N/OC(=O)Nc2ccc(C)c(Cl)c2)cc1,4.56
3,Cc1cc([N+](=O)[O-])nn1CC(=O)N/N=C/c1ccccc1F,-5.15
4,O=C(O)CCS(=O)(=O)c1ccc(-c2ccccc2)cc1,19.3
5,COc1ccccc1NC(=O)/C(=C\c1cccnc1)NC(=O)c1ccc(C)cc1,-71.9
6,CCN1CCN(c2ccc(S(=O)(=O)N3CCCCC3)cc2NC(=O)/C=C/c2ccc([N+](=O)[O-])cc2)CC1,-70.8
7,Cc1ccc(C(=O)C(C)OC(=O)CN2C(=O)NC3(CCCC3)C2=O)cc1C (stereo not drawn),9.76
8,Cc1nc(/N=C(\N)NC(=O)NC2CCCCC2)nc2ccccc12,-21
9,Cc1ccc(CNC(=O)CNS(=O)(=O)c2ccc3nc(C)sc3c2)cc1,-64.6
10,CCOc1cc(C2C(C(=O)O)c3cc(OCC)c(OCC)cc3C(=O)N2C)ccc1O (stereo not drawn),2.69
11,CC(=O)Nc1ccc2c(CSc3nnc(-c4cccnc4)n3-c3ccc(C)cc3C)cc(=O)oc2c1,-17.8
12,COc1cccc(-c2nc(N3CCN(C)CC3)c3ccccc3n2)c1O,-30.8
13,COc1cc2ccccc2cc1C(=O)Nc1ccccc1N1CCCC1,-4.16
14,COCCSc1ccccc1C(=O)Nc1nccs1,-2.77
15,COc1cc(C)c(-c2nc(CN3C[C@@H]4C[C@@H](C3)c3cccc(=O)n3C4)c(C)o2)cc1C,-57.6
16,CCn1nnc(NC(=O)c2ccc(Br)o2)n1,13.7
17,CCOC(=O)c1sc(NC(=O)CN2CCN(c3ccc(OC)cc3)CC2)nc1C,-20.6
18,CN(C)CCCNc1ccc(-c2n[nH]c(=O)c3ccccc23)cc1[N+](=O)[O-],1.1
19,O=C(O)c1ccc(/C=N/N2CCN(C3c4ccccc4-c4ccccc43)CC2)cc1,12.1
20,Cc1ccc(-c2nnc(N3CCCCCC3)c3ccccc23)cc1,1
21,Cc1cc(C)nc(-n2nc(C)c(C3(O)C(=O)Nc4ccc(F)cc43)c2N)n1 (stereo not drawn),3.79
22,CN(Cc1cccc(Cl)c1Cl)CC(O)COc1ccccc1.O=C(O)C(=O)O (stereo not drawn),-12

row,Compound,"hERG current change (%, negative = inhibition) at 10uM [%]"
1,CN1CCN(CC(=O)Nc2ccc(S(=O)(=O)N(C)C)cc2)CC1.O=C(O)C(=O)O,6.74
2,C[C@]12CCC(=O)C=C1CC[C@@H]1[C@@H]2C(=O)C[C@]2(C)C(=O)CC[C@@H]12,7.99
3,Cc1ccc2cc3cc(C(=O)NCCCN4CCc5ccccc5C4)oc3nc2c1,-54.9
4,COc1cc(C(=O)Nc2ccc3c(c2)Cc2ccccc2-3)cc(OC)c1OC,0.538
5,NC(=S)Nc1ccc(C(F)(F)F)cc1Cl,0.127
6,CC(Oc1ccc2c3c(c(=O)oc2c1)CCCC3)C(=O)NCC(O)c1ccccc1 (stereo not drawn),16.8
7,COc1ccc(OC)c(/C=N/NC(=O)c2cnccn2)c1,1.45
8,COc1cc(O)c(C(CCN2CCCC2)c2cc(OC)c(OC)c(OC)c2)c(OC)c1 (stereo not drawn),-7.35
9,CCOC(=O)c1c(OCCO)nn(-c2ccc(Cl)cc2)c1N,-51.8
10,CN(CC(=O)Nc1ccccc1Br)C(=O)c1ccc(-c2ccc(Cl)cc2)o1,5.51
11,Cc1ccc(-n2cc(CNCCc3cscn3)c(-c3ccc(F)cc3)n2)cc1,-59
12,Cc1[nH][nH]c(=O)c1C(c1ccc(-c2cccc(C(=O)O)c2)o1)c1c(C)[nH][nH]c1=O,19.2
13,Cc1cc(N)n(Cc2cccs2)n1,-2.95
14,CCN(CC)S(=O)(=O)c1ccc(N(C)Cc2cccnc2)nc1,-15.2
15,COc1cc(Cl)cc(C#N)c1OCC(=O)O,11
16,C/C(=N\NC(=O)CC(C)C)c1ccc(Cl)c(Cl)c1,30.7
17,S=C(Nc1ccccc1Cl)NC1CC2CCCC(C1)N2C1CC1 (stereo not drawn),-23.8
18,Cn1c(=O)c([N+](=O)[O-])c(NCC(O)c2ccccc2)c2ccccc21 (stereo not drawn),-2.03
19,O=C(c1ccccc1)c1ccc(OCC(O)CN2CCN(S(=O)(=O)N3CCCCC3)CC2)cc1 (stereo not drawn),-73.5
20,O=C(OCC(=O)N1CCc2ccccc2C1)c1ccc(Cl)c([N+](=O)[O-])c1,-20.7
21,CC(C)CN=CC1=C(O)c2ccccc2C1=O,-71.4
22,Cc1ccc(S(=O)(=O)C2(C(=O)N3CCN(c4cc(C)ccc4C)CC3)CC2)cc1,-15.2

row,Compound,"hERG current change (%, negative = inhibition) at 10uM [%]"
1,Cc1ccc(CN2CCN(Cc3cccc4nccnc34)CC2CCO)cc1 (stereo not drawn),-66.6
2,O=C(Nc1cc(Cl)ccc1C(=O)O)c1ccc(CN2C(=O)c3ccccc3C2=O)cc1,20.7
3,CCN(Cc1cccs1)C(=O)c1cccc(S(=O)(=O)N2CCN(C)CC2)c1,-14.1
4,COc1ccc(Cn2c(C)nnc2-c2cnn(C)c2N)cc1,14.8
5,O=[N+]([O-])c1cccc(N(CC(O)CN2CCCCC2)S(=O)(=O)c2ccccc2)c1 (stereo not drawn),-43.8
6,O=C(Cc1ccccc1)N1CCN(Cc2ccc(F)cc2)CC1.O=C(O)C(=O)O,2.38
7,CN(C)S(=O)(=O)N1CCN(C(=O)c2cccs2)CC1,7.17
8,Cc1nc(C(=O)NNC(=O)c2ccc(Cl)cc2)c(C(F)(F)F)o1,7.36
9,Cn1c(=O)c2c(=O)cc(NNC(=O)C(C)(C)C)[nH]c2n(C)c1=O,0.349
10,O=c1[nH]c(CN2CCN(S(=O)(=O)/C=C/c3ccccc3)CC2)nc2cc(Cl)ccc12,-65.8
11,O=C(COc1ccc(Cl)cc1Cl)NCc1ccco1,0.837
12,CCOC(=O)c1cnc2c(C)cccc2c1NCCCN1CCOCC1,-72.8
13,Cc1ccc(S(=O)(=O)Nc2cccc(C(=O)NCC(c3ccccc3)N(C)C)c2)cc1F (stereo not drawn),-45.8
14,O=C(NCCc1ccc(Cl)cc1)c1ccc(CS(=O)Cc2ccccc2Cl)o1 (stereo not drawn),-30
15,CCOC(=O)c1nc(NCc2cccnc2)c2ccccc2n1,-15.3
16,Cc1ccc(Cl)cc1N1CCN(C(=O)c2noc(C)c2[N+](=O)[O-])CC1,1.15
17,CC(=O)Nc1ccc(S(=O)(=O)N(C)CC(=O)Nc2cccc(S(=O)(=O)N3CCCC3)c2)cc1,-8.1
18,CC(=O)N1c2ccc(S(=O)(=O)N3CCCC(C(=O)N4CCCCC4)C3)cc2CC1C (stereo not drawn),19.2
19,CC(C)Cn1c(N)c(C(=O)COC(=O)c2ccc(Cl)cc2)c(=O)n(C)c1=O,-37.4
20,COC(=O)c1cc(Br)c(=O)n(Cc2ccncc2)c1,-1.41
21,Cc1sc(N)c(C(=O)c2ccccc2Cl)c1C,3.8
22,OCc1nnc2c3ccccc3c(-c3ccccc3)nn12,-4.77

row,Compound,"hERG current change (%, negative = inhibition) at 10uM [%]"
1,CN(C)S(=O)(=O)c1cc(NC(=O)CN2CCOCC2)ccc1Cl,17.7
2,CCC(C)NCCC(=O)Nc1ccc(Cl)c(S(=O)(=O)Nc2ccc(Cl)cc2)c1 (stereo not drawn),-53.6
3,CC(C)(C)c1csc(NC(=O)c2ccc3nccnc3c2)n1,-57.2
4,COCCCN1C2=C(C(=O)CC(C)(C)C2)C(c2ccc(O)c(OC)c2)C2=C1CC(C)(C)CC2=O,11.2
5,COc1cccc(CNCCc2c[nH]c3ccccc23)c1OCc1ccccc1F.Cl,-55.8
6,Cc1ccc(OCC(=O)N(Cc2cccs2)C2CCS(=O)(=O)C2)cc1C (stereo not drawn),4.21
7,CS(=O)(=O)N1CCc2ccc(NC(=O)C3CCCO3)cc2C1 (stereo not drawn),18.8
8,CCCCn1c(=O)[nH]c(=O)c2c1nc(-c1ccc(-c3ccc(F)cc3)o1)n2C,-55
9,Cc1ccc(C(=O)NC(C)c2ccc(-n3ccnc3)cc2)cc1S(=O)(=O)N1CCOCC1 (stereo not drawn),-65.1
10,Cn1cc(C2=C(c3ccc(Cl)cc3Cl)C(=O)NC2=O)c2ccccc21,33
11,CCOC(=O)C1CCN(C(=O)c2ccc(N3CCOCC3)c([N+](=O)[O-])c2)CC1,-41.8
12,O=C(Nc1cc(Cl)cc(Cl)c1)C1CCC(=O)N1Cc1ccccc1Cl (stereo not drawn),8.65
13,CCN(Cc1ccc(NC(C)=O)cc1)CC1CCCN(CCc2cccc(F)c2)C1 (stereo not drawn),-24.4
14,CN(CC(=O)Nc1ccccc1Br)C(=O)c1cc(S(=O)(=O)N(C)C)ccc1N1CCCC1,-8.64
15,COc1cc(C2(O)CCCCC2C)cc(OC)c1OC (stereo not drawn),15.9
16,CCN(CC)CCN(C(=O)c1ccc2c(c1)OCCO2)c1nc2cc3c(cc2s1)OCO3.Cl,-67.3
17,CCOc1ccccc1C(=O)N(C)CC(=O)Nc1ccc(OC)cc1,12
18,Cl.O=C(NC1CCN(Cc2ccccc2)CC1)c1ccccc1OCc1ccccc1,-69.3
19,COc1ccc(NC(=O)CSc2nnc(-c3ccccc3)n2Cc2ccco2)cc1OC,-34.6
20,COc1ccc(CCNC(=O)c2ccc(CS(=O)Cc3ccc(Cl)cc3)o2)cc1OC (stereo not drawn),-26.7
21,Cc1ccc2nc(NC(=O)c3ccc(-c4nc5ccccc5s4)s3)sc2c1,0.614
